# Autofluor counter: flagged as autofluorescent in microsphere protease counterscreen | compound autofluorescence counterscreen, microsphere flow cytometry; stronger effect = higher value | fluorescence intensity (concentration not given with the values) | 360,000 tested, 3.1% active | AID 624483; in the data active = fluorescence intensity above about 16000; inconclusive = no clear call, values can overlap the other calls
# BoNT-A LC inh2: blocks Botulinum neurotoxin A light chain protease | multiplex microsphere protease substrate cleavage, flow cytometry | inhibition, % at 10 µM | 360,000 tested, 0.17% active | AID 588499; also: plate controls were buffer without enzyme for full effect and enzyme alone for no effect
# VHR inh abs: DUSP3 (human) phosphatase inhibition. P51452. recombinant VHR phosphatase, pNPP absorbance. inhibition, % at 13.3 µM. 290,000 tested, 0.52% active. AID 1654; in the data active = inhibition above about 50%
# Target sequence (P51452 whole entry, looked up): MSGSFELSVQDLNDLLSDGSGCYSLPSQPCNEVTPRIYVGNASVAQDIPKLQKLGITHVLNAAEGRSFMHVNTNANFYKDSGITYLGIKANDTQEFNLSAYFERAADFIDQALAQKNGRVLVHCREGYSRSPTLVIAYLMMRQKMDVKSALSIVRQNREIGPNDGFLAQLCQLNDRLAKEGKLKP
# Anthrax LF prot: anthrax lethal factor protease inhibition. multiplex microsphere protease cleavage assay, LF. P15917. 360,000 tested, 0.12% active. AID 588501. inhibition, % at 10 µM; also: plate controls were buffer without enzyme for full effect and enzyme alone for no effect
# 3CLpro inhibitor: SARS-CoV 3CLpro protease inhibition; P0C6X7; recombinant SARS-CoV 3CLpro, quenched FRET peptide cleavage; AID 1706; inhibition, % at 6 µM; 290,000 tested, 0.14% active; in the data active = inhibition above about 12%
# BoNT F protease: blocks Botulinum neurotoxin F light chain protease; Multiplex microsphere protease cleavage assay, flow cytometry; inhibition, % at 10 µM; 360,000 tested, 0.22% active; in the data active = inhibition above about 35%, passing the limit was not always enough; inconclusive = no clear call, values can overlap the other calls; also: plate controls were buffer without enzyme for full effect and enzyme alone for no effect
# * marks the source's active call; other numbers are inactive results; u = inconclusive; x = no result given; ! = not active in a repeat. Rows were chosen to be rich in hits. Some 3.9% of all compounds tested hit in one or more screens of this group. Rule as the data show it, unless noted: active = inhibition above about 30%; inconclusive = no clear call, values can overlap the other calls; inactive = below that.
SMILES,Autofluor counter,BoNT-A LC inh2,VHR inh abs,Anthrax LF prot,3CLpro inhibitor,BoNT F protease
O=C(c1ccco1)N1CCN(C(=O)c2cc(=O)[nH]c3ccccc23)CC1,7891,1.6,x,-1.5,x,4.9
c1cc(-c2sc(-c3ccncc3)c(-c3ccncc3)c2-c2ccncc2)ccn1,x,x,52.8*,x,1.4,x
CCC(c1nc2ccccc2c(=O)n1CCN1CCOCC1)N1C(=O)c2ccccc2C1=O (stereo not drawn),20159*,-0.7,-5.8,-4.3,-2.4,-3.3
O=C(Nc1cccnc1)Nc1ccc(Br)cc1Cl,16594*,-0.5,5.6,-3.3,9.4,-2.0
Cc1cc2cc(CNC(=O)c3ccco3)ccc2n1C,4270,27.9,-12.8,-17.5,x,-56.6
OC[C@@H](O)[C@H](O)C(/C=N/Nc1ccccc1)=N\Nc1ccccc1,4287,u,7.4,15.8,0.1,u
COc1cccc2cc(C(=O)NC(C)C3CCCO3)c(=O)oc12 (stereo not drawn),16163*,-0.6,-9.0,-3.9,-5.6,-3.6
CC(/C=N/NC(=O)c1cccs1)=C\c1ccco1,4223,-0.1,51.3*,-1.0,2.6,-8.2
CCC1Oc2ccc(C)cc2N(CC(=O)NCCCN2CCCCC2C)C1=O (stereo not drawn),5358,0.9,57.9*,-3.3,-3.0,7.3
Cc1cc(=O)oc2cc(OC(=O)c3ccccc3)ccc12,5207,-0.5,7.4,0.4,4.6,2.5
Cc1cc(C)n(C(N)=NC(=O)c2ccccc2)n1,3953,0.0,x,-0.1,x,-5.4
CCOCCCn1c(=NC(C)=O)c(C(=O)OCC)cc2c(=O)n3ccccc3nc21,23789*!,-0.7,-4.1,-4.7,-2.1,-8.7
COC(=O)c1ccccc1NC(=O)Cn1c(-c2nonc2N)nc2ccccc21,20173*,7.4,-5.0,-6.5,0.1,7.1
Cc1ccccc1Cn1ccc(=NCc2ccccc2)cc1,x,x,-4.8,x,-3.5,x
COc1nc(N)c(S(=O)(=O)c2ccccc2C)cc1C#N,19846*,8.7,1.8,-6.0,-3.2,9.9
Cc1ccccc1N(CC(=O)NCc1ccccc1)C(=O)CCC(=O)Nc1nccs1,3752,0.3,51.1*,-10.3,0.4,-14.9
CC(=NCCN1CCCCC1)c1c(O)n(Cc2ccccc2)c(=O)[nH]c1=O,23910*,-0.6,-41.7,2.0,3.8,2.5
Cc1nc(C)n(C(C)CNS(=O)(=O)c2ccc(Cl)cc2)n1 (stereo not drawn),5889,-0.6,35.0,0.6,-6.6,-4.5
O=S1(=O)CC2(N3CCOCC3)CCCCCCC21 (stereo not drawn),23822*,-1.9,3.6,0.0,0.5,-1.1
CC(C)C(C)NC(=O)CSc1nnc(-c2c[nH]c3ccccc23)o1 (stereo not drawn),3300,-0.1,3.6,-1.1,-2.3,2.5
COc1ccccc1CNC(=O)COC(=O)c1cc2ccccc2o1,3659,-0.1,x,-0.2,x,-5.9
CCOC(=O)c1c(C)[nH]c(C(=O)OCc2ccccc2)c1C,6722,-1.9,-28.8,0.8,-0.4,-17.9
O=C(O)CCc1ccc(-c2ccc(Br)cc2)o1,23745*,u,26.3,-1.4,0.8,-2.8
Cn1c(SCC(=O)N2CCOCC2)nnc1-c1cccc(NC(=O)c2ccccc2F)c1,20837*,-0.7,8.5,-3.2,-3.2,-3.2
c1cncc(Nc2nc(-c3cccnc3)cs2)c1,11365,-0.5,-2.6,-3.0,-1.2,-9.7
SMILES,Autofluor counter,BoNT-A LC inh2,VHR inh abs,Anthrax LF prot,3CLpro inhibitor,BoNT F protease
CCNC(=O)c1c(C)[nH]c(C(=O)OCC)c1C,24505*,-6.5,10.8,-1.7,0.4,-6.7
Cn1c2ccccc2c2nnc(SCC(=O)NC3CCCC3)nc21,3743,-2.0,3.0,-6.1,1.0,9.2
CC(/C=C/c1ccco1)=N\NC(=O)c1cc(C)[nH]n1,23188*,u,8.4,-4.7,-0.2,-0.2
O=C(NC(=S)NC12CC3CC(CC(C3)C1)C2)c1ccc(F)cc1,3793,0.1,x,3.0,x,-8.1
CC1=[N+](C)N(c2ccccc2)C(=O)C1N=Cc1c(Cl)cccc1Cl (stereo not drawn),2503,-1.2,12.6,0.8,-3.2,-7.0
CC1CN(Cc2ccccc2)c2nc3c(c(=O)n(C)c(=O)n3C)n2C1 (stereo not drawn),20687*,u,16.7,0.3,5.0,-1.0
CCCNC(=O)N1CCC(C(=O)c2cccc(F)c2)CC1,2217,-0.2,2.7,1.6,-0.1,16.5

# Screens: PubChem, several laboratories
